Reference: ChEMBL document CHEMBL1961873, “Compounds: GSK PKIS; Assays: Nanosyn kinase panel” (2012)

Columns and labels:
[1] = biological target: Fibroblast growth factor receptor 4 (Homo sapiens) (UniProt P22455); conditions: at 1 µM;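 also: reported figure is the averaged percent inhibition of FGFR4, from the GSK PKIS kinase screening panel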
[2] = biological target: Tyrosine-protein kinase Fgr (Homo sapiens) (UniProt P09769); conditions: at 0.1 µM
[3] = biological target: Tyrosine-protein kinase Fgr (Homo sapiens) (UniProt P09769); conditions: at 1 µM
[4] = biological target: Vascular endothelial growth factor receptor 1 (Homo sapiens) (UniProt P17948); conditions: at 0.1 µM
[5] = biological target: Vascular endothelial growth factor receptor 1 (Homo sapiens) (UniProt P17948); conditions: at 1 µM
[6] = biological target: Receptor-type tyrosine-protein kinase FLT3 (Homo sapiens) (UniProt P36888); conditions: at 0.1 µM
[7] = biological target: Receptor-type tyrosine-protein kinase FLT3 (Homo sapiens) (UniProt P36888); conditions: at 1 µM
[8] = system: T1, Receptor-type tyrosine-protein kinase FLT3 (Homo sapiens), P36888 [D835Y]; conditions: at 0.1 µM
T1 sequence (whole entry): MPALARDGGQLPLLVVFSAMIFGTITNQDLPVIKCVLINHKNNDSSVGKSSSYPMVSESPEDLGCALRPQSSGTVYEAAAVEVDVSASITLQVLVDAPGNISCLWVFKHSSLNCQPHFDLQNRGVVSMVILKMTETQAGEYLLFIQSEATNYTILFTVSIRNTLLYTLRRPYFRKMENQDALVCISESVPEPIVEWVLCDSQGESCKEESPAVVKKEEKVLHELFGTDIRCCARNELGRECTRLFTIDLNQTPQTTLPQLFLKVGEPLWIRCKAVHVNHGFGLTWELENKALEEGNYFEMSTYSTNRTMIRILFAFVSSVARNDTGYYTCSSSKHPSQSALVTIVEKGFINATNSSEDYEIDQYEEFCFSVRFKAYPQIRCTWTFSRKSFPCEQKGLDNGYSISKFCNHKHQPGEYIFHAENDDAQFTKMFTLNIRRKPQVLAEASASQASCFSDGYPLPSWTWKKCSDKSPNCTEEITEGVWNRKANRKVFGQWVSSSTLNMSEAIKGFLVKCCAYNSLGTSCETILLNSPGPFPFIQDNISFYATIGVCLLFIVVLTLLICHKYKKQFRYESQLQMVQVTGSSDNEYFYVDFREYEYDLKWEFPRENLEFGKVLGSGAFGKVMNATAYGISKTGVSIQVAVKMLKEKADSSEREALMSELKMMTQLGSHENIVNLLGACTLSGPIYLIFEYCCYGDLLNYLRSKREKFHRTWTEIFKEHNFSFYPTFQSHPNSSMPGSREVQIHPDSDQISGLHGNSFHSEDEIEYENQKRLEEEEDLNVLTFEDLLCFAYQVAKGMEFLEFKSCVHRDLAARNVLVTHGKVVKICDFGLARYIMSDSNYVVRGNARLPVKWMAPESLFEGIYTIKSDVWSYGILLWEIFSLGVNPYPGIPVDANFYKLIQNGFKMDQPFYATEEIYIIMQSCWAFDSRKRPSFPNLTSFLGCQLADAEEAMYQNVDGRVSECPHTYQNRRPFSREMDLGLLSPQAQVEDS

[9] = biological target: Non-receptor tyrosine-protein kinase TYK2 (Homo sapiens) (UniProt P29597); conditions: at 1 µM;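 also: values are mean percent inhibition of TYK2 kinase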
[10] = biological target: T2, Tyrosine-protein kinase receptor TYRO3 (Homo sapiens) (UniProt Q06418); conditions: at 0.1 µM
T2 sequence (whole entry): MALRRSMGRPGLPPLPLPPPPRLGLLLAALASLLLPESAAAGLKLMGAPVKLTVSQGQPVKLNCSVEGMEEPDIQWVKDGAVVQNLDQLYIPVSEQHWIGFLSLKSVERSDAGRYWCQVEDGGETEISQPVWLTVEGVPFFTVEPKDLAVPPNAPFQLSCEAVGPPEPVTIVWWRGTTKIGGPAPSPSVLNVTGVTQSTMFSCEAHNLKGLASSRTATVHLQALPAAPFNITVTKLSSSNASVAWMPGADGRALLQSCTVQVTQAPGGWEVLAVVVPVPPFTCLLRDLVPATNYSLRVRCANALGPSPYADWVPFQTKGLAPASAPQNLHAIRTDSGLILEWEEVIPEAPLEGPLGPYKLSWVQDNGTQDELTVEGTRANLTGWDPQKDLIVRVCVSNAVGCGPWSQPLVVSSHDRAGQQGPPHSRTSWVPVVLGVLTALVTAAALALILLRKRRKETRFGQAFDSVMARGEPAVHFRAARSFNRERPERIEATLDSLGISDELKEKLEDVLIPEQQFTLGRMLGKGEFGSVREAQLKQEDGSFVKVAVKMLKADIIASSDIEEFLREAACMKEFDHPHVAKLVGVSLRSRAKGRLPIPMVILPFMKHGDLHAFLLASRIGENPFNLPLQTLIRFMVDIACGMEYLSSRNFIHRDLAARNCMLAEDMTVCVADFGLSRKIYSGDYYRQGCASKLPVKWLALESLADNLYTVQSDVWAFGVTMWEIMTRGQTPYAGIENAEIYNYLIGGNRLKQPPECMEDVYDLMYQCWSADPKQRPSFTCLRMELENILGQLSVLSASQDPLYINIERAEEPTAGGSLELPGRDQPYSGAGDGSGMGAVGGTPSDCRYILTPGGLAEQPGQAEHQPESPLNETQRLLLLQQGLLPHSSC

[11] = biological target: T2, Tyrosine-protein kinase receptor TYRO3 (Homo sapiens); conditions: at 1 µM
[12] = biological target: Tyrosine-protein kinase Yes (Homo sapiens) (UniProt P07947); conditions: at 0.1 µM
[13] = biological target: Tyrosine-protein kinase Yes (Homo sapiens) (UniProt P07947); conditions: at 1 µM
[14] = biological target: T3, Tyrosine-protein kinase ZAP-70 (Homo sapiens) (UniProt P43403); conditions: at 0.1 µM
T3 sequence (whole entry): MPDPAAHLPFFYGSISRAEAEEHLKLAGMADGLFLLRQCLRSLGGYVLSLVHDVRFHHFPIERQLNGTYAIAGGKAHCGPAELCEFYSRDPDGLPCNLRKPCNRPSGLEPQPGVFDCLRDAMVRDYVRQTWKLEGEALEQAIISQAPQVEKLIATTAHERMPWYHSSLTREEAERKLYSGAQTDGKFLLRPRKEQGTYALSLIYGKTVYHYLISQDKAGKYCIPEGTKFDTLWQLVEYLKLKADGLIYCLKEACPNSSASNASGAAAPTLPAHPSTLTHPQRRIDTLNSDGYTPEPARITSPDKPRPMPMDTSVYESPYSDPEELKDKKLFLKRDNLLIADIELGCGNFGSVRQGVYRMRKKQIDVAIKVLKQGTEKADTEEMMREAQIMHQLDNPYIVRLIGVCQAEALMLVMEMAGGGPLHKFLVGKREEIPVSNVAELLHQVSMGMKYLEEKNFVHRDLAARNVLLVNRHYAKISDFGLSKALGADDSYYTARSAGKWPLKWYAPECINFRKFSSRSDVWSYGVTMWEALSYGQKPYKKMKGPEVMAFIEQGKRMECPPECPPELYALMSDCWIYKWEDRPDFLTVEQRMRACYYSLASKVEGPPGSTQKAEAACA

[15] = biological target: T3, Tyrosine-protein kinase ZAP-70 (Homo sapiens); conditions: at 1 µM
[16] = biological target: Serine/threonine-protein kinase B-raf (Homo sapiens) (UniProt P15056); conditions: at 0.1 µM
[17] = biological target: Serine/threonine-protein kinase B-raf (Homo sapiens) (UniProt P15056); conditions: at 1 µM
[18] = system: Serine/threonine-protein kinase B-raf (Homo sapiens), P15056 [V600E]; conditions: at 0.1 µM
[19] = system: Serine/threonine-protein kinase B-raf (Homo sapiens), P15056 [V600E]; conditions: at 1 µM
[20] = biological target: RAF proto-oncogene serine/threonine-protein kinase (Homo sapiens) (UniProt P04049); conditions: at 0.1 µM;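 also: values are mean CRAF kinase inhibition from profiling of the GSK Published Kinase Inhibitor Set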
Chain of RAF proto-oncogene serine/threonine-protein kinase (Homo sapiens) (P04049 whole entry): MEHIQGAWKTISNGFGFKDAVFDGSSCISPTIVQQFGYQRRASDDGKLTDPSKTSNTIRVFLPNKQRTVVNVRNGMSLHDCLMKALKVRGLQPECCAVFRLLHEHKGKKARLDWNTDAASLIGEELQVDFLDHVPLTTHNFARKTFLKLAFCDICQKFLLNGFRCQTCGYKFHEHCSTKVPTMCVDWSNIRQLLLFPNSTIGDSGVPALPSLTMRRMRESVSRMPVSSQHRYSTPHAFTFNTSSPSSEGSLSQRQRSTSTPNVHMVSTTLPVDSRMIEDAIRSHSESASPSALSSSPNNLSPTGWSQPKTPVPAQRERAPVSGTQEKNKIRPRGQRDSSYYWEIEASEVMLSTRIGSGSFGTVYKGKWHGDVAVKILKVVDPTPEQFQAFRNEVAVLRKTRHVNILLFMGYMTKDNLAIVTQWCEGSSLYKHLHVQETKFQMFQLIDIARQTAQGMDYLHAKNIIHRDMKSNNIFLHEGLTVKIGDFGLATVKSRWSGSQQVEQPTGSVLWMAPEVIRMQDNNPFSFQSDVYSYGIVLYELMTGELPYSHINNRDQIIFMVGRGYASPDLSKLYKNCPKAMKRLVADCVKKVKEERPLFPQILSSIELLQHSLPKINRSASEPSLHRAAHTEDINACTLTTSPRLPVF

Chain of Tyrosine-protein kinase Yes (Homo sapiens) (P07947 2-543 limits assumed): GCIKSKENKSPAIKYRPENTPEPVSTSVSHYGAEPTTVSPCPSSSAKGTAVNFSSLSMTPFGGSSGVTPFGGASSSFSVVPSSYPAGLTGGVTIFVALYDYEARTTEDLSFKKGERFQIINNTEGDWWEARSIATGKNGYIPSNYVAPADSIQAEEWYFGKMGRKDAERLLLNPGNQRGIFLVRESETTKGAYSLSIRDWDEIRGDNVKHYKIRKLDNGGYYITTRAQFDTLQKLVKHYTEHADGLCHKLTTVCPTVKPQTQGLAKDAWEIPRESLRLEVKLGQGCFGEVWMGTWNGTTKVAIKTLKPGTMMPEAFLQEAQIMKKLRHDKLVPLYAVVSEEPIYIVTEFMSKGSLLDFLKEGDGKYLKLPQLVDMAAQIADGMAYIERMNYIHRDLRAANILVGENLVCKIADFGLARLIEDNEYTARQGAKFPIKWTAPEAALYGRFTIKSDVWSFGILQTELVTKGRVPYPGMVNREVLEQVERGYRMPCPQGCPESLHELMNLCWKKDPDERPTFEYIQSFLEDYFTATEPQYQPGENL
Chain of Non-receptor tyrosine-protein kinase TYK2 (Homo sapiens) (P29597 whole entry): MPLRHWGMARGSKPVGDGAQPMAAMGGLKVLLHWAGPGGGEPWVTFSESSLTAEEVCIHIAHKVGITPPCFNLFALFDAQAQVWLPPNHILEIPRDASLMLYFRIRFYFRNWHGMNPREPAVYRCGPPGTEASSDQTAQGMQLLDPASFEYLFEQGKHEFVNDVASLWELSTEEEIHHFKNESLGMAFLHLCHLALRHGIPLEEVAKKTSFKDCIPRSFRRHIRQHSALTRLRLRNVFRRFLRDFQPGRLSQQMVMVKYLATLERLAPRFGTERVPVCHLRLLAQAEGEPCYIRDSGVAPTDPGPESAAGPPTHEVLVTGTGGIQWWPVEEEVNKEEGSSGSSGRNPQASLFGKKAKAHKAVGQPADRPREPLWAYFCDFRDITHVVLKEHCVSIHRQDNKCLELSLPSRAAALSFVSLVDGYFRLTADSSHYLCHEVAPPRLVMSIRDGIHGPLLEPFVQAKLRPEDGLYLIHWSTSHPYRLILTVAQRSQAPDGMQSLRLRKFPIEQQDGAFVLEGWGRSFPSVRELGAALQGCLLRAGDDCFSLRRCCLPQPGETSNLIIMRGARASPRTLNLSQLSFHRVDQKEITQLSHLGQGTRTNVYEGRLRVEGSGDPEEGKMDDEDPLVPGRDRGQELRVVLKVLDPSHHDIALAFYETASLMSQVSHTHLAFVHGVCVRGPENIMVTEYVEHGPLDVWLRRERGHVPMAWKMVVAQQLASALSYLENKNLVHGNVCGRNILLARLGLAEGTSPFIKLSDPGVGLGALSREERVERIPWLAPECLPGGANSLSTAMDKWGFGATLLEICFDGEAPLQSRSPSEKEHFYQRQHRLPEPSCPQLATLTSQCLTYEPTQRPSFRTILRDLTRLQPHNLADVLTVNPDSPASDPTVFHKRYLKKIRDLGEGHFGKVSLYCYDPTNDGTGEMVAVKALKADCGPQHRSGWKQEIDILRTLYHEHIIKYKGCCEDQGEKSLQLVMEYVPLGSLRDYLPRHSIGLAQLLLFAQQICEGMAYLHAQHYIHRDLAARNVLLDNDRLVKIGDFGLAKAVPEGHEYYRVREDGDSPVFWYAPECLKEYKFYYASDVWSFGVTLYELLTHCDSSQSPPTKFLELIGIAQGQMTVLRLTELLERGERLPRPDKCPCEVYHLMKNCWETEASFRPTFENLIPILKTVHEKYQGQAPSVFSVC
Chain of Tyrosine-protein kinase Fgr (Homo sapiens) (P09769 2-529 limits assumed): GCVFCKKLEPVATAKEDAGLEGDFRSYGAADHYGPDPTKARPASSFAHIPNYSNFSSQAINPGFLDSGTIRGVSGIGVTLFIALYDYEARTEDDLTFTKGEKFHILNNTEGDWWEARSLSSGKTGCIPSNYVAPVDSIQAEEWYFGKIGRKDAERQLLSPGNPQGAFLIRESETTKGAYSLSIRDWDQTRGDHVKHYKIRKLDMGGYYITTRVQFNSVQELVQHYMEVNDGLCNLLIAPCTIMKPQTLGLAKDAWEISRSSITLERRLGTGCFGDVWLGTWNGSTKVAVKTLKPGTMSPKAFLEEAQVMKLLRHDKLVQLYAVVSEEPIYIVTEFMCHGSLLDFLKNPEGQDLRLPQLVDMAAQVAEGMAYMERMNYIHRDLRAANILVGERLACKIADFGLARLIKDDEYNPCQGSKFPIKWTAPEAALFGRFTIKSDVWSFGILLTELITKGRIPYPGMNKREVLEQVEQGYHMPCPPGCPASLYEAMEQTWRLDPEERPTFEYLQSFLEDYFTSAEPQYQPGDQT
Chain of Serine/threonine-protein kinase B-raf (Homo sapiens) (P15056 whole entry): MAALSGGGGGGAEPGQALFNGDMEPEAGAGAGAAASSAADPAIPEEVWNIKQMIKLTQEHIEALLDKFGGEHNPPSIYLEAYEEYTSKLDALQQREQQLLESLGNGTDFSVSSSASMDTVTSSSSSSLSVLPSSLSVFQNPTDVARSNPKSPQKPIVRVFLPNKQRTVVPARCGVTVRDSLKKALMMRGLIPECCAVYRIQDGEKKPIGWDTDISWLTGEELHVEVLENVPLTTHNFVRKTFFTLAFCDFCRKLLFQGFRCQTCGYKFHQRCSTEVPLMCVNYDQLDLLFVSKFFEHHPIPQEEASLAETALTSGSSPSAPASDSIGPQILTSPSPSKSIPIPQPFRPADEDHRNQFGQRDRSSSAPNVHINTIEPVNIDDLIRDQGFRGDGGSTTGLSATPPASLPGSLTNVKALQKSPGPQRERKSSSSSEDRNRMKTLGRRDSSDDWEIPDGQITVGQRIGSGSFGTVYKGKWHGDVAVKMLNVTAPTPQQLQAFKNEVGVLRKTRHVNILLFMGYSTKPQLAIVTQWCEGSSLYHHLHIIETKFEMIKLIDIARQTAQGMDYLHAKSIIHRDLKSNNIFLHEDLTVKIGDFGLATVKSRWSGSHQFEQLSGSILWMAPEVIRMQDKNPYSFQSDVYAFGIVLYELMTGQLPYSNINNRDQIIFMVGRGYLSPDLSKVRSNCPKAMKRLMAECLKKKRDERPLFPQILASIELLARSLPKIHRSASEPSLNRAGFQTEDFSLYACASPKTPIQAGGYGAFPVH
Chain of Serine/threonine-protein kinase B-raf (Homo sapiens), P15056 [V600E] (P15056 whole entry V600E): as the sequence (P15056 whole entry) above, with V600E counted along it
Chain of Vascular endothelial growth factor receptor 1 (Homo sapiens) (P17948 whole entry): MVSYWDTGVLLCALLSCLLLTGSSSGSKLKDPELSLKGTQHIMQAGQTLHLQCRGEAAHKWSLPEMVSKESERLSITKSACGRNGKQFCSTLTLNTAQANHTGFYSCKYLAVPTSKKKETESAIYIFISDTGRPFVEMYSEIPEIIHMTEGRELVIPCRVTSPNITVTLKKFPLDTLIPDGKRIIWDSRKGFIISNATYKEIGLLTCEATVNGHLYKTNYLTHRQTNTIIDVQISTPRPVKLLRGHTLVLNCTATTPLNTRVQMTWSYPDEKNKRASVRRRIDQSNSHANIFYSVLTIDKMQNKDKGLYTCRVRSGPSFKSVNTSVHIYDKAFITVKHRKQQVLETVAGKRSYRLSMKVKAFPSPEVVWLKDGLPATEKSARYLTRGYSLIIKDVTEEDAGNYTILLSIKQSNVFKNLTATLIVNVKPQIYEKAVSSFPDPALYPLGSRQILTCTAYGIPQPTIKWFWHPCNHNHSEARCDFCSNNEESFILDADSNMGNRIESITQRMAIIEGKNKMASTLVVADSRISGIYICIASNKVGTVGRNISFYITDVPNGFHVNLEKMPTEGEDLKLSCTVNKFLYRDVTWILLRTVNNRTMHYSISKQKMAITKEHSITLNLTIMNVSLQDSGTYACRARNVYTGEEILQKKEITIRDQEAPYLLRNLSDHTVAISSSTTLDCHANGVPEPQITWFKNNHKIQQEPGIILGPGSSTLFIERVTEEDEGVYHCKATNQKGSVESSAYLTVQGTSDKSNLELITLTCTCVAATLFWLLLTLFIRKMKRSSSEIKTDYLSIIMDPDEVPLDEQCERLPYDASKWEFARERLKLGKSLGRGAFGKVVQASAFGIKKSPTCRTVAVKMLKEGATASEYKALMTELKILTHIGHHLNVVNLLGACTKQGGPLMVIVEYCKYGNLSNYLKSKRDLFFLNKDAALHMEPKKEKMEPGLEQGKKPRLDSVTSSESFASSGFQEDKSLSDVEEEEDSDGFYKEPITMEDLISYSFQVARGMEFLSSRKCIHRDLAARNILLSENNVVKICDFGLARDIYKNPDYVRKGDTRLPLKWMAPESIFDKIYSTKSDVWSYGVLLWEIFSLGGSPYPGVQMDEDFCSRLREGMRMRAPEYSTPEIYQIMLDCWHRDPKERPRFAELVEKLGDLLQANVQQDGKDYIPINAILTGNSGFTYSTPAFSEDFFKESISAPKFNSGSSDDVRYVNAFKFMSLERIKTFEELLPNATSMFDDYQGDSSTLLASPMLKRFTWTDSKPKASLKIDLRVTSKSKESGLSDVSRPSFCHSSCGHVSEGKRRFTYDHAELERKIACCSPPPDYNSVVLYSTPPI

| SMILES | inhibition [1] [%] | inhibition [2] [%] | inhibition [3] [%] | inhibition [4] [%] | inhibition [5] [%] | inhibition [6] [%] | inhibition [7] [%] | inhibition [8] [%] | inhibition [9] [%] | inhibition [10] [%] | inhibition [11] [%] | inhibition [12] [%] | inhibition [13] [%] | inhibition [14] [%] | inhibition [15] [%] | inhibition [16] [%] | inhibition [17] [%] | inhibition [18] [%] | inhibition [19] [%] | inhibition [20] [%] |
| --- | --- | --- | --- | --- | --- | --- | --- | --- | --- | --- | --- | --- | --- | --- | --- | --- | --- | --- | --- | --- |
| CNC(=O)c1cc(-c2ccc(F)cc2)cc(-c2ccc(S(=O)(=O)N3CCCC3)cc2)c1N | 0.22 | 0.33 | 2.93 | 2.17 | -0.47 | 3.03 | 1.85 | -1.38 | -1.28 | 1.59 | 1.73 | 2.18 | 3.44 | -0.4 | -0.59 | 3.72 | 3.4 | 3.04 | 3.6 | 0.46 |
| CCn1c(-c2nonc2N)nc2ccccc21 | -0.03 | 2.86 | 4.31 | 2.69 | 0.59 | 0.25 | 0.31 | 3.23 | -0.21 | 1.05 | 0.63 | -0.03 | -1.08 | 1 | -0.17 | 3.74 | 4.94 | 3.64 | 4.52 | 2.9 |
| Clc1ccc(-c2nn3ncccc3c2-c2ccnc(Nc3ccccc3)n2)cc1 | 1.94 | 25.1 | 70.2 | 4.39 | 14.6 | 0.8 | 4.19 | -2.63 | -0.64 | 1.14 | 5.63 | 44.9 | 89.5 | 0.2 | 0.42 | 2.69 | 4.94 | 2.08 | 5.6 | -2.35 |
| c1ccc(-c2nc3n(c2-c2ccc4c(c2)OCO4)CCC3)nc1 | 1.32 | -0.63 | 0.17 | 1.18 | 0.86 | 1.13 | 0.36 | -1.36 | -1.07 | 0.75 | 1.8 | 1.3 | 3.94 | 4.17 | 1.94 | 2.61 | 2.48 | 2.01 | 3.56 | -0.19 |
| Nc1nc(-c2cccc(Cl)c2)c(-c2ccc3ncccc3n2)s1 | 2.06 | 4.53 | 4.6 | 0.88 | 3.45 | 2.09 | 2 | -4.43 | -0.72 | 3.62 | 5.98 | 4.06 | 18.4 | 4.31 | 3.94 | 7.17 | 9.65 | 7.28 | 8.63 | -1.17 |
| CS(=O)(=O)CCNCc1ccc(-c2ccc3ncnc(Nc4ccc(OCc5ccccc5)c(C(F)(F)F)c4)c3c2)o1 | 2.14 | 1.98 | 4.93 | 1.28 | 0.39 | 3.55 | 2.04 | -8.47 | -3.76 | 5.89 | 6.25 | 2.85 | 7.92 | 0.47 | 2.41 | 5.9 | 4.19 | 3.97 | 3 | 1.81 |
| COc1cccc(-n2ncc3c(N/N=C/c4ccc(F)cc4)ncnc32)c1 | 2.78 | 11.4 | 29.7 | 2.07 | 3.41 | 3.58 | 7.87 | 0.24 | -1.74 | 5 | 9.33 | 5.87 | 25.1 | 2.73 | 2.54 | 7.43 | 8.16 | 5.77 | 7.05 | 0.27 |
